HepG2 tox = kills HepG2 cells in TGF-b inhibitor counter-screen | HepG2 CAGA-GFP viability, ATP luminescence, 18 h | 410,000 compounds, 0.76% hits | Potency, µM (highest dose often 46.1 µM), without a hit: top-dose activity change, negative = cytotoxicity, most hits filed as cytotoxic
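CellTiter-Glo luminescence gave cytotoxicity after 18 hours at 37 degrees C. The cells were HepG2 CAGA-GFP in 1% FBS DMEM, stimulated with 500 pg/mL TGF-beta after compound addition. %Activity was normalised to no-cell wells (complete cell-killing) and DMSO (no toxicity), and curves were fitted and classified.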
HT1080 IDH1KD tx = toxicity to HT-1080 IDH1 knockdown cells (counter line); HT-1080 IDH1 knockdown viability, ATP luminescence, 48 h; Potency, µM (doses to about 46.1 µM), inactives show at the highest dose activity, negative = toxicity, hits mostly cytotoxic; 360,000 compounds, 2% hits; AID 686971;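 also: 0% = DMSO wells and -100% = cell-free medium wells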
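In this qHTS, HT-1080 cells depleted of IDH1 are exposed for 48 h at 37 °C to compound titrations. Toxicity is scored from CellTiter-Glo luminescence, with DMSO as full viability and medium alone as none.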
KB-3-1 cytotox = KB-3-1 parental cell cytotoxicity; KB-3-1 viability, CellTiter-Glo ATP luminescence, 72 h; AID 1347075; 400,000 compounds, 1.4% hits; Potency, µM (series often up to 46.1 µM), hits mostly cytotoxic; also: % is scaled to controls: 0 for no effect and ±100 for the full control effect; nearly all actives have a fitted effect of over 60% in size
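72 h, 37 °C compound treatment of KB-3-1 parental cells; CellTiter-Glo added, 10 min, luminescence read. Data corrected against DMSO-only plates and normalized before curve fitting.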
HT1080-NT tox = kills 2HG-producing HT-1080-NT fibrosarcoma cells; HT-1080-NT fibrosarcoma viability, CellTiter-Glo ATP luminescence, 48 h; Potency, µM (doses to about 46.1 µM), without a hit: at the top dose activity, negative = less viability, usual class: cytotoxic; 360,000 compounds, 1.6% hits;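 also: NT is the 2HG producing partner of a matched IDH1 knockdown line; 0% = DMSO-treated cells and -100% = media-only wells without cells; nearly all actives have a fitted effect of over 55% in size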
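Compounds were tested in concentration-response format on HT-1080-NT cells for 48 hours at 37 degrees C. Cell viability came from CellTiter-Glo luminescence; curves were classified by r2, response magnitude and activity.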
KB-V1 cytotox = KB-V1 MDR subline cytotoxicity; 400,000 compounds, 3.4% hits; Potency, µM (doses to about 46.1 µM), hits mostly cytotoxic; KB-V1 MDR cells viability, CellTiter-Glo, 72 h; AID 1347076; also: % is scaled to controls: 0 for no effect and ±100 for the full control effect; nearly all actives have a fitted effect of over 60% in size
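KB-V1, DMEM (no phenol red) + 10% FBS; cpd pin-transferred, titration series; 72 h, 37 degrees C; CellTiter-Glo, luminescence. Data normalized, curve-fit.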
TGFb inhibitor = TGF-b pathway inhibition; Potency, µM (titrated, usually from 46.1 µM), for the others: at the highest dose activity, negative = inhibition, most hits filed as inhibitors; AID 588855; 410,000 compounds, 1.2% hits; HepG2 CAGA-GFP TGF-b/SMAD3 reporter, GFP fluorescence, 18 h; TGF-beta stimulated, 500 pg/mL final; also: % is scaled to controls: 0 for no effect and ±100 for the full control effect; nearly all actives have a fitted effect of over 65% in size
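Smad-responsive CAGA-GFP expression was quantified in HEPG2 cells exposed to compounds and 500 pg/mL final TGF-beta for 18 h at 37 degrees C; unstimulated wells defined full inhibition.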
The depositor's hits bear a star; i = inactive; ? = inconclusive; nt = not tested or not shown. This is a sample that favours compounds with a hit; in the whole collection about 6.6% have one here. Calls follow the shape of the dose curve; as a rule, active = well fitted curve in the direction sought with a large enough effect; inconclusive = small, poorly fitted or top-dose-only effect, or another doubt; inactive = no such curve, though single readings can be large; an effect the other way counts as inactive or inconclusive. Potency is read from the fitted curve at half-maximal effect.

SMILES	HepG2 tox	HT1080 IDH1KD tx	KB-3-1 cytotox	HT1080-NT tox	KB-V1 cytotox	TGFb inhibitor
COc1ccc(-c2nnc(SCC(=O)Nc3cc(OC)ccc3OC)nc2-c2ccc(OC)cc2)cc1	-13%	nt	i	nt	i	10µM*
O=C1C=C(c2ccc(CO)cc2)C[C@@H](c2ccc(F)cc2)C1	-25%	-13%	i	-14%	i	?
O=C(COc1ccc(C(=O)c2ccccc2)cc1)NC1CCCCCC1	5%	-2%	?	4%	10µM*	?
COc1ccc(-c2nnc(CSc3ncnc4sc5c(c34)CCC5)o2)cc1OC	-2%	-2%	i	-5%	21µM*	4%
Cc1cc(C(=O)CN2C(=O)NC(C)(c3cc(F)ccc3F)C2=O)c(C)n1C1CC1 (stereo not drawn)	3%	-1%	i	-3%	i	9%
COc1ccc(S(=O)(=O)N(C(=O)c2ccncc2)c2ccc3oc4c(c3c2)CCCC4)cc1	-59%	?	?	-21%	?	11µM*
COc1cc2c(cc1NC(=O)COC(=O)[C@@H](NS(=O)(=O)c1cccc(Cl)c1)C(C)C)oc1ccccc12	-36%	-19%	i	-7%	23µM*	?
CN(C)c1ccc(N=Nc2ccccc2C(=O)OCC(=O)NC2CCCC2)cc1	-69%	-6%	i	-15%	?	?
COc1ccc(S(=O)(=O)N2CCCCCC2)cc1C(=O)N(C)CCOc1ccc(Cl)cc1	-8%	-30%	i	?	i	-23%
CN(C)S(=O)(=O)Oc1ccsc1C(=O)Nc1cccc(Cl)c1Cl	4%	-21%	?	-19%	21µM*	1%
Cc1ccc(S(=O)(=O)N2CCCCC2)cc1NC(=O)COC(=O)c1cccc(O)c1	11µM*	3%	i	0%	i	9%
COc1ccccc1NC(=O)c1nc(SCc2ccccc2F)ncc1Cl	4%	nt	i	nt	i	5%
COc1ccc(S(=O)(=O)n2nc(OC(=O)c3cccs3)cc2N)cc1	-21%	3%	i	4%	i	-13%
c1ccc2c(CSc3nnc(-c4ccncc4)o3)cccc2c1	5%	10%	i	?	15µM*	1%
COc1ccc(-c2nc(CN3CCC(C(=O)NCCCOC(C)C)CC3)c(C)o2)cc1OC	-23%	nt	i	nt	i	-8%
COc1ccc(-c2cc(NC=O)c3ncc(-c4cnn(C)c4)n3c2)cc1	-19%	?	?	?	18µM*	?
CC(=O)c1ccc(Oc2cc(C)nc(NCc3ccccc3)n2)cc1	-14%	5%	?	-2%	16µM*	-7%
CCn1cc(C(=O)NCCc2ccc(Cl)cc2)c(=O)c2cc(S(=O)(=O)N(C)C)ccc21	-10%	-5%	?	3%	i	-6%
Cc1cccc(NC(=O)/C=C/c2ccc(Cl)cc2)n1	-35%	?	i	-15%	16µM*	0%
CC(C)CC(=O)NN(C)c1nc(-c2ccccc2)nnc1C(F)(F)F	-1%	-1%	i	3%	i	2%
Nc1nc(CSC(=S)N2CCOCC2)nc(Nc2ccc(F)cc2)n1	13%	-4%	i	5%	16µM*	-9%
COc1ccc(C(=O)c2cn[nH]c2-c2cc(C)ccc2O)cc1	-3%	0%	i	10%	i	-15%
Cc1nnc(-c2cccc(Br)c2)c2cn(-c3cccc(Br)c3)nc12	-14%	-28%	?	-11%	9.2µM*	0%
CCSc1ccc(-c2cc(NC=O)c3ncc(-c4cc(OC)c(OC)c(OC)c4)n3c2)cc1	-20%	-23%	?	?	?	-20%
COC(=O)c1c(C(=O)OC)c(-c2ccc(Cl)c(Cl)c2)n2c1CCC2	-46%	-5%	i	-11%	i	-22%
SMILES	HepG2 tox	HT1080 IDH1KD tx	KB-3-1 cytotox	HT1080-NT tox	KB-V1 cytotox	TGFb inhibitor
CN(C1CCCCC1)S(=O)(=O)c1ccc(C(=O)N2CCN(c3nc4ccccc4s3)CC2)cc1	7%	9%	i	0%	2.6µM*	-16%
COC(=O)c1c(C)[nH]c(C(=O)CSc2ncnc3sc(-c4ccccc4)cc23)c1C	4µM*	-4%	?	-3%	?	-13%
CCC1CCCCN1CC(=O)Nc1cc(C)nn1-c1nc(C)cc(C)n1 (stereo not drawn)	-33%	4.5µM*	i	3.5µM*	i	?
c1ccc(COc2ccc(-c3cc4nc(NCCN5CCOCC5)ccn4n3)cc2)cc1	-43%	18µM*	i	?	i	26%
O=C(c1ccccc1Cl)N1CCCCC1CCN1CCCCC1 (stereo not drawn)	-12%	nt	nt	nt	nt	1%
CCN1CCN(CC(=O)Nc2nc3ccccc3s2)CC1	-38%	10%	i	-1%	i	5%
CCc1nnc(N/N=C/c2ccccc2Cl)n1N	13µM*	16µM*	i	?	i	11µM*
Cc1ccc(C(C)C)c(OCC(=O)NCC2(N(C)C)CCCCC2)c1	-26%	nt	?	nt	?	-3%
C=C[C@@]1(C)C[C@H](OC(=O)CSC(C)(C)CNC(=O)[C@@H](N)C(C)C)[C@@]2(C)C(C)CC[C@@]3(CCC(=O)[C@@H]32)[C@H](C)[C@H]1O (stereo partly drawn)	-34%	nt	i	nt	?	?
CCOC(=O)N1CCC(NC(=O)c2ccc3c(c2)N=C(C)c2c(C)ccc(C)c2S3)CC1	-21%	2.3µM*	2.1µM*	2.1µM*	5.2µM*	?
CCOC(=O)C1CCN(C(=O)c2ccc3c(=O)n4nc(Nc5cc(C)ccc5C)sc4nc3c2)CC1	-26%	-19%	?	-21%	i	13µM*
CCc1ccc(CCC(=O)Nc2sc3c(c2C#N)CCCC3)o1	-1%	4.5µM*	?	4µM*	?	-35%
Cc1ccc(N(CC(=O)N2CCCCCC2)S(C)(=O)=O)cc1	-5%	-3%	i	3%	i	-17%
Cc1cccc(NC(=O)CC2C(=O)NC3CCCCC3N2C(=O)c2ccccc2Cl)c1 (stereo not drawn)	-1%	3%	i	-1%	i	1%
O=C(NC1CCCc2c1cnn2-c1ccc(F)cc1F)c1ccccn1 (stereo not drawn)	-10%	-2%	i	0%	i	1%
